The panel holds about 83,000 compounds, 20% with a hit somewhere; the sample as a whole holds those more often.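 Values shown are percent growth following 48 h exposure of cells in 96-well plates to a single concentration of compound; below 10 was considered active.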 A number with no mark means an inactive call. Active and inactive are the calls of the source.

Common to all, as to assay: NCI-60 one-dose screen, 48 h (100 = growth as untreated, 0 = no growth, -100 = all killed)
For one assay, the system named is SK-MEL-2 melanoma. To be noted: 10 µM unless noted.
The next assay relates to EKVX NSCLC. The conditions noted are these: 10 µM unless noted.
A further assay relates to SN12C renal. The conditions noted are these: 10 µM unless noted.
Another assay relates to UO-31 renal. To be noted: 10 µM unless noted.
Another assay deals with TK-10 renal. The conditions noted are these: 10 µM unless noted.
Another assay concerns ACHN renal. To be noted: 10 µM unless noted.
A further assay deals with CAKI-1 renal. The conditions noted are these: 10 µM unless noted.
The subject of a further assay is A498 renal. To be noted: 10 µM unless noted.
The next assay relates to CCRF-CEM leukemia. To be noted: 10 µM unless noted.
The next assay deals with MOLT-4 leukemia. To be noted: 10 µM unless noted.
The next assay deals with SR leukemia. The conditions noted are these: 10 µM unless noted.
The subject of another assay is RPMI-8226 leukemia. The conditions noted are these: 10 µM.
For a further assay, the system named is OVCAR-8 ovarian. The conditions noted are these: 10 µM unless noted.
The test system of another assay is OVCAR-5 ovarian. To be noted: 10 µM unless noted.
The next assay deals with OVCAR-4 ovarian. The conditions noted are these: 10 µM unless noted.
In the next assay the test system is SK-OV-3 ovarian. To be noted: 10 µM.
The next assay has as its system IGROV1 ovarian. To be noted: 10 µM unless noted.
The subject of another assay is OVCAR-3 ovarian. The conditions noted are these: 10 µM unless noted.
In another assay the test system is HS 578T breast. The conditions noted are these: 10 µM unless noted.
The subject of another assay is NCI/ADR-RES ovarian. The conditions noted are these: 10 µM unless noted.

With `CC(C)N1CCN(c2ccc(OC[C@H]3CO[C@](Cn4cncn4)(c4ccc(Cl)cc4Cl)O3)cc2)CC1`, the growth in the assay on SK-MEL-2 melanoma is 95%; with EKVX NSCLC, 91.4%; in the assay with SN12C renal, 81.2%; with UO-31 renal, 98.7%; in the assay on TK-10 renal, 91.5%; in the assay on ACHN renal it was 102%. Besides, the growth is 79.3% with CAKI-1 renal; 76.7% with A498 renal; 82.6% with CCRF-CEM leukemia; 86.2% in the assay with MOLT-4 leukemia; 58.1% in the assay on SR leukemia; 88.7% with RPMI-8226 leukemia. The growth is 100% in the assay with OVCAR-8 ovarian; 85.1% with OVCAR-5 ovarian; 99.2% with OVCAR-4 ovarian; 94% in the assay on SK-OV-3 ovarian; 104% in the assay on IGROV1 ovarian; 102% in the assay on OVCAR-3 ovarian. Besides, the growth in the assay on HS 578T breast was 84%.

On to `O=C1CN2CCC1C/C2=C\c1ccnc2c(Cl)cccc12` (centres undefined), for which the growth in the assay on SK-MEL-2 melanoma is 85.8%; with EKVX NSCLC, 95.7%; in the assay with SN12C renal, 94.3%; in the assay with UO-31 renal, 75.5%; with TK-10 renal it was 127%; in the assay on ACHN renal it was 91.2%. The growth in the assay on CAKI-1 renal was 93.9%; in the assay on A498 renal it was 159%; in the assay with CCRF-CEM leukemia, 96.8%; with MOLT-4 leukemia it was 97.1%; with SR leukemia, -24% (active); in the assay on RPMI-8226 leukemia, 62.2%. Besides, the growth in the assay on OVCAR-8 ovarian was 99.4%; with OVCAR-5 ovarian it was 103%; in the assay on OVCAR-4 ovarian it was 93.6%; in the assay with SK-OV-3 ovarian, 94.1%; in the assay with IGROV1 ovarian it was 95.3%; in the assay on OVCAR-3 ovarian, 123%. Further, the growth in the assay with HS 578T breast was 219%.

Take `COc1ccc(Sc2ccc3[nH]c(=O)nc(N)c3c2)cc1`: the growth in the assay on SK-MEL-2 melanoma was 104%; with EKVX NSCLC, 95.5%; in the assay with SN12C renal, 101%; with UO-31 renal, 99.2%; in the assay on TK-10 renal it was 105%; with ACHN renal it was 107%. Also, the growth with CAKI-1 renal is 106%; with A498 renal it was 98.6%; in the assay with CCRF-CEM leukemia, 95.3%; in the assay on MOLT-4 leukemia it was 97.7%; in the assay with SR leukemia, 87.1%; in the assay on RPMI-8226 leukemia it was 104%. The growth in the assay on OVCAR-8 ovarian was 98%; in the assay on OVCAR-5 ovarian, 100%; in the assay with OVCAR-4 ovarian, 99.7%; in the assay with SK-OV-3 ovarian it was 104%; with IGROV1 ovarian, 109%; with OVCAR-3 ovarian, 115%. In addition, the results for the growth in the assay with HS 578T breast and with NCI/ADR-RES ovarian were 106% and 103%, respectively.

Take `O=C(NCc1cccnc1)c1ccc([N+](=O)[O-])o1`: the growth with SK-MEL-2 melanoma is -16.7% (active); in the assay on EKVX NSCLC it was 62.1%; with SN12C renal, -53.4% (active); in the assay on UO-31 renal, 2.12% (active); in the assay on TK-10 renal it was -30.5% (active); with ACHN renal it was 34.5%. In addition, the growth is -3.61% (active) in the assay with CAKI-1 renal; 9.84% (active) with A498 renal; 54.4% with CCRF-CEM leukemia; 65.8% in the assay on MOLT-4 leukemia; 23% in the assay on SR leukemia; 52.8% in the assay on RPMI-8226 leukemia. Besides, the growth in the assay on OVCAR-8 ovarian is 4.23% (active); in the assay with OVCAR-4 ovarian, 63.9%; with SK-OV-3 ovarian, 32.3%; in the assay with IGROV1 ovarian it was 33.7%; in the assay on OVCAR-3 ovarian it was -4.71% (active); with HS 578T breast it was -9.03% (active). For the same molecule, the growth in the assay with NCI/ADR-RES ovarian is -29.1% (active).

Take `COc1cc(C(=O)N(C(C)C)C2CCCCC2)cc(OC)c1OC`: the growth in the assay on SK-MEL-2 melanoma is 98.5%; in the assay on EKVX NSCLC it was 144%; with SN12C renal it was 96.3%; with UO-31 renal, 89%; with TK-10 renal, 94%; in the assay with ACHN renal, 103%. Besides, the growth in the assay on CAKI-1 renal was 86.6%; in the assay on A498 renal it was 102%; in the assay with CCRF-CEM leukemia it was 94.8%; with MOLT-4 leukemia, 97.1%; with SR leukemia, 99.5%; with RPMI-8226 leukemia, 88.5%. Moreover, the growth in the assay with OVCAR-8 ovarian is 90.3%; with OVCAR-5 ovarian, 109%; in the assay with OVCAR-4 ovarian, 107%; in the assay on SK-OV-3 ovarian, 91.3%; in the assay with IGROV1 ovarian it was 105%; with OVCAR-3 ovarian, 113%. Moreover, the growth in the assay on HS 578T breast is 102%.

Regarding `COc1ccc(-c2[nH]ncc2Nc2cc(OC)c(OC)c(OC)c2)cc1`, the growth with SK-MEL-2 melanoma is 66.4%; in the assay on EKVX NSCLC, 49.4%; with SN12C renal, 45.4%; in the assay on UO-31 renal, 46.8%; in the assay on TK-10 renal it was 62%; in the assay with ACHN renal, 55.7%. In addition, the growth is 36.1% in the assay with CAKI-1 renal; 48.7% in the assay with A498 renal; 39.9% in the assay with CCRF-CEM leukemia; 72.6% in the assay on MOLT-4 leukemia; 116% in the assay with SR leukemia; 33.2% with RPMI-8226 leukemia. The growth was 58.1% in the assay with OVCAR-8 ovarian; 51.2% in the assay with OVCAR-4 ovarian; 18.4% with SK-OV-3 ovarian; 43% in the assay on IGROV1 ovarian; 5.17% (active) with OVCAR-3 ovarian; 49.8% in the assay on HS 578T breast.

As for `NC(=O)c1nc2c([nH]c1=O)CCCC2`, the growth was 106% in the assay with SK-MEL-2 melanoma; 114% with EKVX NSCLC; 107% with SN12C renal; 83.5% in the assay with UO-31 renal; 102% in the assay with TK-10 renal; 106% in the assay on ACHN renal. Moreover, the growth is 93% in the assay on CAKI-1 renal; 99.4% with A498 renal; 94.4% in the assay with CCRF-CEM leukemia; 97.3% in the assay with MOLT-4 leukemia; 100% with SR leukemia; 96.5% in the assay on RPMI-8226 leukemia. Besides, the growth in the assay with OVCAR-8 ovarian was 106%; in the assay on OVCAR-5 ovarian, 117%; in the assay on OVCAR-4 ovarian, 109%; in the assay on SK-OV-3 ovarian, 94.7%; with IGROV1 ovarian it was 115%; in the assay with OVCAR-3 ovarian, 108%. For the same molecule, the values for the growth in the assay with HS 578T breast and with NCI/ADR-RES ovarian were 109% and 105%, respectively.

For `Cn1cc(C(=O)NCCC(=N)N)cc1NC(=O)CN=C(N)N`, the growth in the assay with SK-MEL-2 melanoma was 105%; in the assay with EKVX NSCLC it was 103%; with SN12C renal, 95.6%; in the assay on UO-31 renal, 84%; in the assay on TK-10 renal, 109%; with ACHN renal it was 102%. The growth is 99.1% in the assay on CAKI-1 renal; 108% in the assay on A498 renal; 100% with CCRF-CEM leukemia; 103% in the assay on MOLT-4 leukemia; 104% with SR leukemia; 110% with RPMI-8226 leukemia. In addition, the growth in the assay with OVCAR-8 ovarian was 106%; in the assay with OVCAR-5 ovarian it was 88.9%; in the assay with OVCAR-4 ovarian, 105%; in the assay on SK-OV-3 ovarian, 110%; in the assay with IGROV1 ovarian, 106%; in the assay on OVCAR-3 ovarian, 112%. For the same molecule, the results for the growth in the assay with HS 578T breast and in the assay on NCI/ADR-RES ovarian were 92.4% and 94.2%, respectively.
